Anthrax LF prot: Bacillus anthracis LF protease inhibitors, primary screen, biochemical, multiplex microsphere, MLPCN library; Lethal factor (Bacillus anthracis), P15917; multiplex microsphere protease cleavage assay; inhibition, % at 10 µM; actives 0.12% (n = 360,000)
PriA SSB inh: inhibitors of Klebsiella pneumoniae PriA binding to SSB C-terminal tail, primary screen, biochemical, AlphaScreen; PriA–SSB C-terminal tail interaction (Klebsiella pneumoniae); AlphaScreen SSBct-PriA binding, biotinylated peptide; inhibition, % at 33 µM; actives 0.6% (n = 430,000); in the data active = inhibition mostly above about 37%, no sharp cut-off; inactive = mostly below about 20%
BoNT F protease: BoNT/F light chain protease inhibitors, primary screen, biochemical, flow cytometry, MLPCN library. Botulinum neurotoxin type F light chain protease (Clostridium botulinum). Multiplex microsphere protease cleavage assay. inhibition, % at 10 µM. actives 0.22% (n = 360,000). AID 588497, 2011; in the data active = inhibition above about 35%, passing the limit was not always enough; inconclusive = no clear call, values can overlap the other calls
Bead autofluor: flagged as autofluorescent in microsphere protease counterscreen | fluorescence intensity (no concentration beside the values) | actives 3.1% (n = 360,000) | AID 624483 | compound autofluorescence counterscreen, microsphere flow cytometry; hits give high values; in the data active = fluorescence intensity above about 16000; inconclusive = no clear call, values can overlap the other calls
BoNT A protease: BoNT/A light chain protease inhibitors, primary screen, biochemical, flow cytometry, MLPCN library; multiplex microsphere protease substrate cleavage; inhibition, % at 10 µM; actives 0.17% (n = 360,000)
Large screens that a line does not name were inactive; ! = a repeat was not active. Sampled rows, rich in hits. Any-hit rate of the full collection: about 3.1%. Rule as the data show it, unless noted: active = inhibition above about 30%; inconclusive = no clear call, values can overlap the other calls; inactive = below that.

O=C(CCCSc1ccc(NC(=O)c2ccco2)nn1)Nc1nccs1	none (no result: Anthrax LF prot, BoNT F protease, Bead autofluor, BoNT A protease)
CC(=O)C1=C(O)C(=O)N(CCN(C)C)C1c1ccc(Cl)cc1 (stereo not given)	Bead autofluor 20540
COc1ccc(C(=O)NCc2cccnc2)cc1	Bead autofluor 21373
O=C(Nc1cccnc1)c1ccc(CNS(=O)(=O)c2cccc(C(F)(F)F)c2)cc1	none (no result: Anthrax LF prot, BoNT F protease, Bead autofluor, BoNT A protease)
Cc1cccc(NC(=O)CCSc2nncn2C)c1	Bead autofluor 22260
Cc1ccc(-c2[nH]nc3c2C(c2ccsc2)C(C#N)=C(N)O3)cc1 (stereo not given)	none
Cn1cccc(C(=O)N2CCC(S(=O)(=O)c3ccc(F)cc3)CC2)c1=O	none (no result: Anthrax LF prot, BoNT F protease, Bead autofluor, BoNT A protease)
CCn1c(CNC(=O)c2ccco2)nnc1SCC(=O)Nc1ccc(Br)cc1F	Bead autofluor 20415
Cn1cc(C(=O)N2CCO[C@H](c3ccccc3)C2)nn1	none (no result: Anthrax LF prot, BoNT F protease, Bead autofluor, BoNT A protease)
O=C(NC1(C(F)(F)F)Oc2ccccc2O1)N1CCC2(CC1)OCCO2	Bead autofluor 21302
COc1cc(OC)cc(C(=O)Nc2ccc(Nc3ccccc3)cc2)c1	PriA SSB inh 44.9, BoNT F protease inconclusive
c1ccc(CN2CCOCCOCCOCC2)cc1	BoNT F protease inconclusive
CCOC(=O)c1cccc(NC(=O)c2cc3sccc3n2C)c1	Bead autofluor 26158, BoNT A protease inconclusive
O=C(N/N=C/c1ccccc1[N+](=O)[O-])c1ccc2nc[nH]c2c1	Anthrax LF prot inconclusive, BoNT F protease 48.9
COc1ccc(OC)c(C(C)NC(C)=O)c1 (stereo not given)	Bead autofluor 18227
O=C(Nc1cnn(C2CCOCC2)c1)c1ccc2nc[nH]c2c1	none (no result: Anthrax LF prot, BoNT F protease, Bead autofluor, BoNT A protease)
O=C(Cc1cn(Cc2ccc(F)cc2)c2ccccc12)N1CCCc2ccccc21	none (no result: Anthrax LF prot, BoNT F protease, Bead autofluor, BoNT A protease)
Cc1ccc(S(=O)(=O)Nc2ccc3ccccc3c2)cc1	none
Cc1c(Br)cc(-c2nnco2)cc1Br	Bead autofluor 23447
COc1ccc(NC(=O)C2CCN(c3nnnn3-c3ccccc3)CC2)cc1	none
CCOC(=O)c1cccc(NC(=O)c2ccco2)c1	Bead autofluor 23498, BoNT A protease inconclusive
COC(=O)C1=C(C)N=c2s/c(=C/c3cnn(C)c3)c(=O)n2C1c1ccccc1 (stereo not given)	none (no result: Anthrax LF prot, BoNT F protease, Bead autofluor, BoNT A protease)
CNc1ncc(C(=O)c2ccc(Cl)c(Cl)c2)s1	none
c1ccc(SCc2nc3ccccc3[nH]2)cc1	Bead autofluor 24904
CC(=O)NC(c1ccccc1)c1cc([N+](=O)[O-])c2cccnc2c1O (stereo not given)	PriA SSB inh 43.6
O=C(NCc1cnn2ccccc12)c1ccc(C(F)(F)F)cc1	none (no result: Anthrax LF prot, BoNT F protease, Bead autofluor, BoNT A protease)
O=c1cc(O)nc(SCc2ccccc2)n1-c1ccccc1	Bead autofluor 24058!
Nc1c(S(=O)(=O)c2cccs2)c2nc3ccccc3nc2n1/N=C\c1ccncc1	none (no result: Anthrax LF prot, BoNT F protease, Bead autofluor, BoNT A protease)
COc1cccc(COc2c[nH]c(C(=O)Nc3nc(C)cs3)cc2=O)c1	none (no result: Anthrax LF prot, BoNT F protease, Bead autofluor, BoNT A protease)
CCCCCCNC(=O)CCNC(=O)c1cc(OC)c(OC)c(OC)c1	Bead autofluor 22280
O=C(CSc1ncn(-c2ccccc2)n1)Nc1nc2ccccc2s1	Bead autofluor 22783
Cn1c(-c2ccccn2)nn(CC(=O)N2CCCc3ccccc32)c1=O	none (no result: Anthrax LF prot, BoNT F protease, Bead autofluor, BoNT A protease)
Cc1ccc(-n2c(C)cn(C(=O)c3ccccc3)c2=S)cc1	none
COc1cc2ccccc2cc1C(=O)Nc1ccc(Cc2ccncc2)cc1	Bead autofluor 21333
Cc1[nH]c(C(=O)O)c(C#N)c1C(=O)c1ccccc1	none
Cc1nccn1-c1ncc(NC(=O)c2cnccn2)cn1	none (no result: Anthrax LF prot, BoNT F protease, Bead autofluor, BoNT A protease)
O=S(=O)(c1ccccc1F)N1CCN(S(=O)(=O)c2ccccc2F)CC1	none (no result: Anthrax LF prot, BoNT F protease, Bead autofluor, BoNT A protease)
Cc1ccc2cc(C3C(C#N)=C(N)Oc4c3ccc3cccnc43)c(=O)[nH]c2c1 (stereo not given)	PriA SSB inh 79
C=CCSc1nc2c(cc1C#N)CCC2	Bead autofluor 21788, BoNT A protease inconclusive
Cc1noc(-c2ccc(N3CCCC(C(=O)NC(C)c4ccccn4)C3)nc2)n1 (stereo not given)	none (no result: Anthrax LF prot, BoNT F protease, Bead autofluor, BoNT A protease)
Cc1cc(N)n(-c2nc(-c3ccccc3)cc(=O)[nH]2)n1	PriA SSB inh 53.0! (no result: Anthrax LF prot, BoNT F protease, Bead autofluor, BoNT A protease)
COc1ccc(NC(=O)c2oc3ccccc3c2NC(=O)c2ccc(C)c([N+](=O)[O-])c2)cc1	none (no result: Anthrax LF prot, BoNT F protease, Bead autofluor, BoNT A protease)
Cc1cnc2c(c1N1CCN(C(=O)c3ccco3)CC1)c(=O)n(Cc1ccc(F)cc1)c(=O)n2C	none (no result: Anthrax LF prot, BoNT F protease, Bead autofluor, BoNT A protease)
CCn1nc(C)c(C(=O)Nc2cc(Oc3cc(C)cc(C)c3)cc([N+](=O)[O-])c2)c1C	Bead autofluor 22749, BoNT A protease inconclusive
CNc1nc2c(c(=O)n(C)c(=O)n2C)n1Cc1ccccc1	Bead autofluor 21814
COC(=O)[C@H](C)NC(=O)NCc1ccco1	Bead autofluor 20251
Cc1nc(NC(C)C(=O)O)c2nc(C)oc2n1 (stereo not given)	Bead autofluor 21393
COCCn1c(C)cc(C(=O)COc2ccc(C)nc2[N+](=O)[O-])c1C	PriA SSB inh 47
COc1nccnc1O[C@H]1CCN(C(=O)c2c(C)n[nH]c2C)C1	none (no result: Anthrax LF prot, BoNT F protease, Bead autofluor, BoNT A protease)
O=C(CSc1ncn(-c2ccccc2)n1)Nc1nc(-c2ccccc2)cs1	Bead autofluor 20833, BoNT A protease inconclusive
COc1cccc([C@H](CNC(=O)C(=O)Nc2cccc(SC)c2)OC)c1	none (no result: Anthrax LF prot, BoNT F protease, Bead autofluor, BoNT A protease)
CC(C)(C)c1ccc(-c2c(C(=O)O)c(C(=O)O)c3n2CSC3)cc1	none
COc1ccc(OC)c(NS(=O)(=O)c2cccs2)c1	Bead autofluor 22109
Cc1ccc(NC2=NC(c3ccc(C)cc3)n3c(nc(C)cc3=O)N2)cc1 (stereo not given)	Bead autofluor 23058
O=C(CN1C(=O)CCSc2ccccc21)Nc1ccc2c(c1)OCCO2	Bead autofluor 16584
COc1ccc(C(=O)NC(=S)NCc2ccc(-c3nc4ccccc4o3)cc2)cc1OC	Bead autofluor 21219, BoNT A protease inconclusive
Cc1ccc(-c2nnc(N)o2)cc1C	none (no result: Anthrax LF prot, BoNT F protease, Bead autofluor, BoNT A protease)
COc1ccc(SCC(=O)Nc2nc(-c3ccc4c(c3)CCCC4)cs2)cc1	none (no result: Anthrax LF prot, BoNT F protease, Bead autofluor, BoNT A protease)
COc1ccccc1-c1nc(C#N)c(N2CCN(c3ccccc3)CC2)o1	PriA SSB inh 50.5
Fc1ccc(N=C2NN=C(c3cc(F)ccc3F)CS2)cc1	PriA SSB inh 50
Cn1c(=O)c2c(nc(NCCCO)n2Cc2cccc(Br)c2)n(C)c1=O	Bead autofluor 18885, BoNT A protease inconclusive
FC(F)C(F)(F)C1=CC(c2ccccc2)=NCCN1	none
C(=C\CSc1nnnn1-c1ccccc1)/CSc1nnnn1-c1ccccc1	Bead autofluor 20060
O=S(=O)(NCC(c1ccsc1)N1CCCCCC1)c1ccccc1Cl (stereo not given)	none (no result: Anthrax LF prot, BoNT F protease, Bead autofluor, BoNT A protease)
N/C(=N\OC(=O)c1ccc(Br)cc1)c1ccccc1	Bead autofluor 25293 (no result: PriA SSB inh)
Cn1c(-n2c(CCCN3C(=O)c4ccccc4C3=O)nc3ccccc3c2=O)nc2ccccc21	none
Cc1oc(-c2ccccc2F)nc1CSCC(=O)NCc1ccc2c(c1)OCO2	Bead autofluor 20539
COc1ccc(C(=O)c2ccc(N)cc2)cc1OC	none (no result: Anthrax LF prot, BoNT F protease, Bead autofluor, BoNT A protease)
CCc1nnc(NC(=O)CSc2nc3c(cc2C#N)CCC3)s1	none

High-throughput results from PubChem BioAssay.
